Screening results as filed in PubChem BioAssay.
Rows were chosen to be rich in hits. Some 4.6% of all compounds tested hit in one or more screens of this group.
HCV inh: inhibitors of hepatitis C virus infection | hit rate 3.4% among 340,000 | Huh7.5.1 HCVcc-Cre infection, luciferase reporter, 44 h | Potency, µM (top dose mostly 41.8 µM), hits mostly inhibitors; active = well fitted inhibition curve with a large enough effect; inconclusive = small, poorly fitted or top-dose-only effect, or another doubt; inactive = no such curve, though single readings can be large or run the other way
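Cells (1,000/well) were plated 4 h before compound, then infected with HCVcc-Cre virus (~0.5 moi). After 44 h further culture, infection was read as luciferase luminescence following a 15 min substrate incubation at room temperature.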
Vaccinia Venus: inhibitors of vaccinia virus (Venus reporter); Vaccinia virus Venus reporter expression, fluorescence; Potency, µM (top dose mostly 36.5 µM), usual class: inhibitors; hit rate 0.46% among 330,000; AID 720580; calls by dose curve; tested in A549 cells; also: nearly all actives have a fitted effect of over 30% in size
LASV entry inh: blocks Lassa virus binding to or entry into cells. AID 540256. hit rate 1.2% among 300,000. Potency, µM (top dose mostly 37.9 µM), usual class: inhibitors. Lassa virus pseudotype entry inhibition, cell reporter; calls by dose curve; tested in HEK293 cells; also: nearly all actives have a fitted effect of over 50% in size
Marburg entry inh: inhibitors of Marburg virus binding or cell entry. AID 540276. Potency, µM (doses to about 37.8 µM), actives largely listed as inhibitors. hit rate 1.8% among 300,000. Marburg virus pseudotyped entry inhibition, cell reporter; calls by dose curve; tested in HEK293 cells
Vaccinia mCherry: inhibitors of vaccinia virus infection (mCherry reporter signal). hit rate 0.63% among 310,000. Vaccinia virus mCherry reporter infection, fluorescence. Potency, µM (highest dose often 36.5 µM), most hits filed as inhibitors; calls by dose curve; tested in A549 cells; also: nearly all actives have a fitted effect of over 35% in size
Of the large screens only hits and unclear results are named; the others gave an inactive call.

COc1ccc2nc(SCC(C)=O)c(C#N)cc2c1	HCV inh inconclusive, LASV entry inh 5.62µM, Marburg entry inh inconclusive
Cc1[nH]c2ccccc2c1/C=N/Nc1ccccc1[N+](=O)[O-]	HCV inh inconclusive, LASV entry inh inconclusive
COc1ccc(C(=O)NCCn2cc(SCC(=O)Nc3ccc(F)cc3)c3ccccc32)cc1	none (no result: HCV inh)
COc1ccc(S(=O)(=O)Nc2ccc3oc4c(c3c2)CCCC4)cc1	LASV entry inh inconclusive, Marburg entry inh 10µM, Vaccinia mCherry inconclusive (no result: HCV inh)
CC1CCN(C2=C(NS(=O)(=O)c3ccccc3)C(=O)c3ccccc3C2=O)CC1	Marburg entry inh inconclusive, Vaccinia mCherry inconclusive
COc1cc([C@@H]2c3cc4c(cc3[C@@H](O)[C@H]3COC(=O)[C@H]23)OCO4)cc(OC)c1O	Vaccinia Venus inconclusive, Vaccinia mCherry 11µM (no result: HCV inh, LASV entry inh, Marburg entry inh)
CC(C)c1ccccc1OCC(O)CN1CCN(S(=O)(=O)c2ccc([N+](=O)[O-])cc2)CC1 (stereo not drawn)	HCV inh 13µM, Vaccinia Venus inconclusive, LASV entry inh inconclusive, Marburg entry inh inconclusive, Vaccinia mCherry inconclusive
CC(=O)Nc1ccc(NC(=O)C(C)OC(=O)c2c(C)nn(-c3ccccc3)c2Cl)cc1 (stereo not drawn)	LASV entry inh 3.5µM
CC(=O)c1ccc(N2CCN(c3ccc(S(=O)(=O)NCCCN(C)C)cc3[N+](=O)[O-])CC2)cc1	HCV inh 11.2µM (no result: Vaccinia Venus, LASV entry inh, Marburg entry inh, Vaccinia mCherry)
COCc1cc(=O)n2[nH]c(C)c(-c3ccc(Cl)cc3)c2n1	Vaccinia Venus inconclusive, Vaccinia mCherry 10µM (no result: HCV inh, LASV entry inh, Marburg entry inh)
Cc1cccc(C(=O)N2CCC(N3CCN(Cc4ccc(F)cc4)C(=O)C3=O)CC2)c1	none (no result: HCV inh, Marburg entry inh)
CC(=O)c1c(C)nc2ccccc2c1N	LASV entry inh inconclusive (no result: Vaccinia mCherry)
CCOC(=O)c1c(C)oc2c(F)c(F)c(F)c(F)c2c1=O	HCV inh 10µM, LASV entry inh inconclusive, Marburg entry inh inconclusive (no result: Vaccinia mCherry)
CC[n+]1c(/C=C/Nc2ccccc2)sc2ccccc21	Marburg entry inh inconclusive
CC(=O)OC[C@H]1O[C@H](CCON=C(C)CCN2CCCc3nc(C)c(C)cc32)C=C[C@H]1OC(C)=O	none (no result: HCV inh, Vaccinia Venus, LASV entry inh, Vaccinia mCherry)
CCCCn1c(=O)c2oc3ccccc3c2n(Cc2ccc(C)cc2)c1=O	none (no result: HCV inh, Marburg entry inh)
O=C(Nc1nc2ccc(F)cc2s1)c1nc(S(=O)(=O)Cc2ccccc2)ncc1Cl	LASV entry inh 4.5µM (no result: HCV inh)
COc1ccc(C(c2nnnn2Cc2ccccc2)N2CCN(c3nc4ccccc4s3)CC2)cc1OC (stereo not drawn)	HCV inh inconclusive, LASV entry inh inconclusive, Marburg entry inh inconclusive
CCCCNc1c(-c2ccc(Sc3ccc(OC)cc3)cc2)nc2cc(C)ccn12	HCV inh 10µM, Vaccinia Venus inconclusive, Vaccinia mCherry inconclusive (no result: LASV entry inh, Marburg entry inh)
O=C(NCc1ccccc1)c1nc(S(=O)(=O)Cc2ccc(F)cc2)ncc1Cl	LASV entry inh inconclusive, Marburg entry inh inconclusive (no result: HCV inh)
COC(=O)C1=C(C)NC(=O)C1(NC(=O)c1ccc(Cl)cc1)C(F)(F)F (stereo not drawn)	LASV entry inh inconclusive (no result: HCV inh, Marburg entry inh)
CCn1c(C)nc2cc(NS(=O)(=O)c3ccccc3)cc(C(=O)N3C[C@@H](C)O[C@@H](C)C3)c21	none (no result: HCV inh, LASV entry inh, Marburg entry inh)
O=C(Nc1ccc(F)cc1)N(Cc1ccco1)Cc1cc2cc3c(cc2[nH]c1=O)OCO3	Vaccinia Venus inconclusive, Marburg entry inh 18µM (no result: Vaccinia mCherry)
Cc1nn(C(C)(C)C)c(OC(=O)c2cccc(F)c2)c1Sc1ccccc1	none (no result: HCV inh)
CCOc1ccc(N(CC(=O)NC2CCCCC2)C(=O)CCCC(=O)Nc2ccccn2)cc1	LASV entry inh 10µM
CN1C(=O)c2ccccc2NC(=O)C1Cc1ccccc1 (stereo not drawn)	none (no result: LASV entry inh, Marburg entry inh)
CC(C)(C)c1ccc(NC(=O)COC(=O)C2(C)CC2(Cl)Cl)cc1 (stereo not drawn)	HCV inh 11µM (no result: Vaccinia Venus, LASV entry inh, Marburg entry inh, Vaccinia mCherry)
COC(=O)c1ccc(Cn2c(SCc3ccccc3)nc3ccncc32)cc1	none (no result: HCV inh, LASV entry inh)
CC(C)c1c(C(=O)N/N=C/c2ccc(C(F)(F)F)cc2)nnn1-c1nonc1N	HCV inh 5.6µM (no result: Vaccinia Venus, LASV entry inh, Marburg entry inh, Vaccinia mCherry)
COC(=O)c1[nH]c2ccccc2c1NC(=O)c1ccccc1F	HCV inh 13µM (no result: Vaccinia Venus, LASV entry inh, Marburg entry inh, Vaccinia mCherry)
O=[N+]([O-])c1cccc(-c2csc(N/N=C/c3cccc(O)c3)n2)c1	HCV inh inconclusive, Vaccinia Venus inconclusive, LASV entry inh 7.94µM, Marburg entry inh inconclusive, Vaccinia mCherry inconclusive
Clc1ncc(C#Cc2ccccc2)c2ncncc12	none (no result: HCV inh, LASV entry inh, Marburg entry inh)
Cn1cc(CN(CCCN2CCOCC2)C(=S)Nc2cccc(Cl)c2)c2ccccc21	HCV inh 8.9µM, LASV entry inh inconclusive, Marburg entry inh inconclusive, Vaccinia mCherry inconclusive
Cc1cc(O)cc2c1C(c1ccc(F)cc1)CC1(CC(C)(C)NC(=S)N1)O2 (stereo not drawn)	HCV inh 22.4µM, LASV entry inh inconclusive
Nc1c(C(=O)Nc2cccc(F)c2)nnn1-c1ccc2c(c1)OCCO2	LASV entry inh 4µM, Marburg entry inh inconclusive
COc1ccc(C2CC3(CC(C)(C)NC(SC)=N3)Oc3cc(O)cc(C)c32)cc1 (stereo not drawn)	HCV inh 12.6µM, LASV entry inh 18.4µM, Marburg entry inh 10µM, Vaccinia mCherry inconclusive
Cc1ccc(CN(C(=O)COc2cccc([N+](=O)[O-])c2)c2ccccn2)cc1	Marburg entry inh inconclusive (no result: HCV inh)
C[C@@H](NC(=O)/C(C#N)=C/c1ccc(O)c(O)c1)c1ccccc1	HCV inh inconclusive, Marburg entry inh inconclusive, Vaccinia mCherry inconclusive
FC(F)(F)c1cccc(N2CCN(C(=S)NCC3CCCO3)CC2)c1 (stereo not drawn)	HCV inh 11µM, LASV entry inh inconclusive, Marburg entry inh inconclusive
O=S(=O)(c1ccc(F)cc1)N1CCN(CC(O)COc2ccccc2F)CC1 (stereo not drawn)	none
COc1ccccc1NC(=S)N(Cc1ccco1)Cc1cc2cc(C)ccc2[nH]c1=O	HCV inh inconclusive, Vaccinia Venus inconclusive, Marburg entry inh 4µM, Vaccinia mCherry inconclusive
Cc1ccc(NC(=O)c2nc(S(=O)(=O)Cc3ccccc3)ncc2Cl)cc1	HCV inh inconclusive, Vaccinia Venus inconclusive, Marburg entry inh inconclusive
COC(=O)C1=C(c2ccc(OCc3ccccc3)cc2)C[C@@H]2CC[C@H]1N2C(=O)NCc1ccc(C(C)(C)C)cc1	Vaccinia Venus inconclusive (no result: HCV inh, LASV entry inh, Marburg entry inh)
COc1cc2c(cc1NC(=S)Nc1cccc(C)c1)oc1ccccc12	HCV inh 8.9µM (no result: Vaccinia Venus, Vaccinia mCherry)
CC(NC(=O)CCCC1=NS(=O)(=O)c2ccccc2N1)c1ccccc1 (stereo not drawn)	none (no result: HCV inh, Marburg entry inh)
CCN(CC)S(=O)(=O)c1ccc(C)c(NCC(=O)Nc2ccc(C#N)c(Cl)c2)c1	HCV inh 13µM, Vaccinia Venus inconclusive, LASV entry inh inconclusive, Marburg entry inh inconclusive
CCCCCCCNC(=O)C1(CC2CC(c3ccccc3)=NO2)CCNCC1 (stereo not drawn)	HCV inh 10µM, Vaccinia Venus inconclusive (no result: LASV entry inh, Marburg entry inh)
CCOC(=O)c1[nH]c2ccc(OC)cc2c1NC(=O)OC	none (no result: Vaccinia mCherry)
CC(=O)Nc1nc(C)c(-c2csc(Nc3cccc(C(C)=O)c3)n2)s1	HCV inh 10µM (no result: Vaccinia Venus, LASV entry inh, Marburg entry inh, Vaccinia mCherry)
O=C(CBr)c1ccc(Oc2ccc(C(=O)C[n+]3cccc(Br)c3)cc2)cc1	none (no result: HCV inh, LASV entry inh, Marburg entry inh)
CNC(=O)Oc1ccc(-c2cn3cc(C)ccc3n2)cc1	HCV inh inconclusive, LASV entry inh 0.32µM, Marburg entry inh 0.65µM
CCNC(=S)Nc1cc2oc3ccccc3c2cc1OC	HCV inh 22µM, Vaccinia Venus inconclusive, Vaccinia mCherry inconclusive
CCN(CC)CCCNC(=O)c1cnc(SC)nc1-c1ccccc1	none (no result: HCV inh, Marburg entry inh)
